This passage reports growth results from PubChem BioAssay (NCI).

Each structure is given as a SMILES string. The panel holds about 83,000 compounds, 20% with a hit somewhere; the sample as a whole holds those more often.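 Results are percent growth after 48 hours of single-concentration exposure. 100 means growth as in untreated cells, lower positive values show inhibition; negative values down to -100 show cell death.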 A number with no mark means an inactive call. The source made the active and inactive calls. How the source made its calls: active means growth percent below 10; inactive means the rest.

The test system of the assay is MDA-MB-468 breast. In words: NCI-60 one-dose screen, 48 h (100 = growth as untreated, 0 = no growth, -100 = all killed). As to conditions: 10 µM unless noted.
For the compound `CC1=CC(=O)c2cccc(NC3=NCCO3)c21`, the growth is 107%.
To `O=C(/C=C/C12c3ccccc3C(c3ccccc31)C1C(=O)NC(=O)C12)c1ccco1` (centres undefined) belongs 21.8%; to `C#CCOc1cccc(Nc2c(Cl)c(CCl)nc3ccc(Oc4ccccc4)cc23)c1`, 24.7%; to `Nc1c(Cl)cc2c(c1Br)C(=O)c1ccccc1C2=O`, 85.4%.
The result for `CCN(CC)c1cc(N)c(Cc2c(N)cc(N(CC)CC)cc2Cl)c(Cl)c1` reads -15.8% (active); that for `c1cc(-c2nnc(SSc3ncnc4nc[nH]c34)o2)ccn1`, -9.07% (active).
Consider `COc1cc(-c2nc(SC(C)C)nc(Nc3cccc(C)c3)c2C#N)cc(OC)c1OC`, for which the growth is 117%.
For the compound `Cc1ncc(C(=O)Nc2ccc(CN3CCN(C)CC3)c(C(F)(F)F)c2)cc1C#Cc1cnc(N)c2ccncc12`, the growth is -36.7% (active).
Regarding `CCCCCCCCCCCCCCCCOc1ccccc1NC(=O)CC(C)=O`, the growth is 111%.
Consider `CCCCC1COc2cccc3c2N1C=C/C3=C\C(=O)n1ccc2ccccc21` (centres undefined), for which the growth is 12.3%.
As for `CN(C)c1nc2c(N)ncnc2n1C1OC(CO)C(O)C1O` (centres undefined), the growth was 102%.
To `CCC1CN2C(=N1)c1ccccc1-c1cc(Cl)ccc12` (centres undefined) belongs -7.75% (active).
The result for `CCN1CCN(Cc2cn(-c3ccc(S(N)(=O)=O)cc3)nn2)CC1` reads 99.7%; that for `CCCN(CCC)c1ccc(/C=C/c2ccc3cc(OCC)ccc3n2)cc1`, 74.1%; that for `Cc1nn(-c2ccccc2)c2nc(N)c(C3=NCCO3)nc12`, 113%.
For `COc1c(-c2cc(-c3ccc(C)o3)[nH]c(=O)n2)c(O)cc2occc12`, the growth is 25.8%.
The result for `COc1ccc2nc3cc(Cl)ccc3c(N3CCN(c4nccc(Nc5ccccc5)n4)CC3)c2c1` reads 37.9%; that for `CCCn1nc(C(=O)N(C)Cc2ccccc2)c2c1CCC(N1CCc3ccccc31)C2` (centres undefined), 92.8%.
Consider `O=C(Nc1cnc(Nc2ccc(N3CCOCC3)nc2)nc1Oc1ccc(C(F)(F)F)cc1)c1ccncc1`, for which the growth was 103%.
For `Cc1nc2ccc(C(=O)NCc3cc(C(=O)O)c(C)o3)cc2nc1C`, the growth is 98.7%.
Regarding `COc1ccc2cc(C(C)C(=O)Nc3ccc(-c4n[nH]c(=S)n4C4CCCCC4)cc3)ccc2c1` (centres undefined), the growth is 111%.
For `Cc1ccc2c(/C=C/C(=O)c3cc(CN4CCOCC4)c(O)c4nc(C)ccc34)cc(CN3CCOCC3)c(O)c2n1`, the growth was -40.4% (active).
Regarding `CCN(CC)N=Nc1nn(C(=O)Nc2ccc(Cc3ccccc3)cc2)c2ccc(Cl)cc12`, the growth is 101%.
On to `Cc1nc2sc(C(=O)Nc3cccc(Br)c3)c(N)c2cc1C(O)c1ccccc1` (centres undefined), for which the growth was 11.9%.
In the case of `CN(Cc1ccccc1)c1nc(Cl)c(C2CC(c3ccccc3)=NN2c2ccccc2)s1` (centres undefined), the growth is 98.7%.
For the compound `COc1ccc(C(C)=O)c(OC)c1`, the growth was 97.7%.
With `CC[C@H](Nc1ncnc2nc[nH]c12)c1nc2cccc(NCc3ccc(C(=O)NO)o3)c2c(=O)n1-c1ccccc1`, the growth is 84.7%.
Regarding `O=S(=O)(NCCO)c1ccc(OCCOc2ccc(S(=O)(=O)NCCO)cc2)cc1`, the growth was 95.3%.
In the case of `O=C(C[n+]1cccc(Br)c1)c1ccc2c(c1)CCCC2`, the growth is 94%.
The result for `NS(=O)(=O)c1ccc(Nc2nc(Nc3ccccc3)nc3nnc(SCC(=O)NC4CCCCC4)n23)cc1` reads 104%; that for `O=C(C(Br)Br)C(Br)C(Br)c1ccccc1` (centres undefined), 9.8% (active); that for `Cc1ccc(Sc2nnc(/N=C3\C(=O)Nc4ccccc43)s2)cc1`, 102%.
For `O=C1c2c(c3c4ccccc4n(CCCCCCN4CCOCC4)c3c3[nH]c4ccccc4c23)C(=O)N1O`, the growth is 103%.
The result for `COc1cc(-c2cc(-c3ccc(Nc4ncnc5cc(Cl)ccc45)cc3)nc(N3CCCCC3)n2)cc(OC)c1OC` reads 107%.
To `C=C(C)[C@@H]1CC[C@]2(C(=O)NCCCO)CC[C@]3(C)[C@H](CC[C@@H]4[C@@]5(C)CCCNC(C)(C)[C@@H]5CC[C@]43C)[C@@H]12` belongs 72.3%; to `O=C(NCN1C(=O)c2cccc3cccc(c23)C1=O)N1CCC(Cc2ccccc2)CC1`, 101%.
The result for `O=C1c2ccccc2C(=O)c2c1ccc1[nH]c(-c3cccs3)nc21` reads 99.6%.
`C=CC(=O)OC1CCC(C(C)(C)CC)CC1` (centres undefined): the growth is 108%.
`CC(C)n1nc(C#Cc2cccc3cc(-c4cccc(C(F)(F)F)c4)ncc23)c2c(N)ncnc21`: the growth was 98.3%.
